Measured values reported in PubChem BioAssay AID488969 (Vanderbilt High Throughput Screening Facility, 2010).
In all, about 110,000 compounds were measured (“z-score”: median about -0.1, highest 2% from about 2 on). The sample as a whole holds a higher share of the highest values than the screen did. Activity calls are given as the source filed them.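 How the source made its calls: active means z-score in the third read window above 3 or below -3; inactive means the rest.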

Target: Metabotropic glutamate receptor 8 (Rattus norvegicus) (UniProt P70579)
Sequence (P70579 whole entry, looked up): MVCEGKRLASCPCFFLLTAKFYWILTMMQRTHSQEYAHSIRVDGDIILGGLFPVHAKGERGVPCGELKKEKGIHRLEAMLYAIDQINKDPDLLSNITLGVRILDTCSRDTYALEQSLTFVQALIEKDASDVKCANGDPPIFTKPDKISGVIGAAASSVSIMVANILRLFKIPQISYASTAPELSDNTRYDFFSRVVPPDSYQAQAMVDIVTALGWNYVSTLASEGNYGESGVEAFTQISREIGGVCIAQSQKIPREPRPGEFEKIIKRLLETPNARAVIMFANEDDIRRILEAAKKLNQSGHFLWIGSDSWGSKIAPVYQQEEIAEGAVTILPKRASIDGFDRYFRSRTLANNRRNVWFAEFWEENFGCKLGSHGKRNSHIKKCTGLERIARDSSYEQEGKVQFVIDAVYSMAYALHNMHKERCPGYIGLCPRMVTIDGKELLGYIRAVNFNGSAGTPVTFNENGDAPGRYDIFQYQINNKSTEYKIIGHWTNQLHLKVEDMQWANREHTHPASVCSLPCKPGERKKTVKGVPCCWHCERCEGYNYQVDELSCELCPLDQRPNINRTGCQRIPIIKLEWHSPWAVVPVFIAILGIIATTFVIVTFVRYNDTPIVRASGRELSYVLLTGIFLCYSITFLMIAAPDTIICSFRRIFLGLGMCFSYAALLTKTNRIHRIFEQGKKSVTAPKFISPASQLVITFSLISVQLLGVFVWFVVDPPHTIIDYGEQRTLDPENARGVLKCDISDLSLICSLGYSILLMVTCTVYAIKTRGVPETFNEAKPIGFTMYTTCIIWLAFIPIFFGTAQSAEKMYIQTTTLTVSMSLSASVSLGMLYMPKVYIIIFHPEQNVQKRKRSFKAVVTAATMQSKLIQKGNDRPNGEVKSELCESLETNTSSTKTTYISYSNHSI
Assay: mGluR8 Gi/Go-coupled signaling modulation – cell-based, rat, thallium flux, HTS, primary screen (AID 488969)
Conditions: HEK293 rat mGluR8, GIRK (G protein-gated inwardly rectifying potassium channel) thallium flux, FluoZin2; at 10 µM; stronger effect = higher value; submaximal glutamate (EC20) added with thallium

**Q.** How did the z-score turn out when `CCCCn1c(SCC(=O)NCCOC)nc2ccc(N3CCOCC3)cc2c1=O` was run?
**A.** The z-score was 1.19.

**Q.** With `Cn1c(SCc2cccc3ccccc23)nnc1-c1ccco1` as the molecule, how does the z-score read?
**A.** The z-score was 2.15.

**Q.** For `CCCN(CCC)S(=O)(=O)c1ccc(C(=O)Nc2nnc(-c3cccc(OC)c3)o2)cc1`, which z-score is on record?
**A.** The z-score was 3.65 (active).

**Q.** For `Cc1cc(=O)n2[nH]c(C)c(-c3ccccc3)c2n1`, which z-score is on record?
**A.** Its z-score is -0.675.

**Q.** `Cc1nc2ccc(NS(=O)(=O)c3ccc4c(c3)OCCO4)cc2s1` was tested. Which z-score did it give?
**A.** The z-score was 3.48 (active).

**Q.** With `CCC(C)N1CC(C(=O)O)CC1=O` (stereo not given) as the molecule, how does the z-score read?
**A.** Its z-score is -0.0459.

**Q.** Which z-score does the source give for `CCOC(=O)c1c(NC(=S)Nc2ccccc2)sc2c1CCCCC2` here?
**A.** Its z-score is 3.94 (active).

**Q.** For `Cc1ccc2cc(CN(Cc3ccco3)C(=O)c3ccccc3)c(=O)[nH]c2c1C`, which z-score is on record?
**A.** Its z-score is -0.385.

**Q.** `Cc1ccc(C(=O)CC(=O)COc2ccc(Cl)cc2C)cc1` was tested. Which z-score did it give?
**A.** Its z-score is 5.45 (active).

**Q.** `OCc1cn(-c2ccccc2)nc1-c1ccc(-c2nn(-c3ccccc3)cc2CO)cc1` was tested. Which z-score did it give?
**A.** The z-score was 0.428.

**Q.** How did the z-score turn out when `CCOCCc1nnc(NC(=O)c2cccs2)s1` was run?
**A.** The z-score was -0.0424.

**Q.** `O=C(c1ccc2snnc2c1)N1CCN(c2ccccn2)CC1` was tested. Which z-score did it give?
**A.** The z-score was -0.329.

**Q.** How did the z-score turn out when `CCCCCCCn1c(=N)n(CC(=O)c2ccco2)c2ccccc21` was run?
**A.** The z-score was 4.65 (active).

**Q.** Which z-score does the source give for `Cc1ccccc1-c1nc(CN2CCC(C(=O)NCCC3=CCCCC3)CC2)c(C)o1` here?
**A.** The z-score was 1.63.

**Q.** With `S=C(NCc1ccc(Cl)cc1Cl)Nc1ccccc1` as the molecule, how does the z-score read?
**A.** Its z-score is 3.34 (active).

**Q.** For `CCN(CC)CCCN1C(=O)c2oc3ccccc3c(=O)c2C1c1cc(OC)ccc1OC` (stereo not given), which z-score is on record?
**A.** The z-score was 0.517.

**Q.** For `CC(=O)c1ccc(N2CCN(C(=O)CCCn3c(=S)[nH]c4cc5c(cc4c3=O)OCO5)CC2)cc1`, which z-score is on record?
**A.** The z-score was 2.56.

**Q.** With `NS(=O)(=O)c1ccc(CCNC(=O)CSc2ccccc2)cc1` as the molecule, how does the z-score read?
**A.** The z-score was 0.222.

**Q.** `CCC1(C)Cc2nc3[nH]c(=S)n(-c4ccccc4)c(=O)c3cc2CO1` (stereo not given) was tested. Which z-score did it give?
**A.** Its z-score is -0.0711.

**Q.** How did the z-score turn out when `CC1(C)CC(=O)C2=C(C1)Oc1ncn(CCO)c(=N)c1C2c1ccccc1` (stereo not given) was run?
**A.** Its z-score is 0.471.

**Q.** Which z-score does the source give for `CC(Oc1ccc(Cl)cc1)C(=O)NNC(=S)NC(=O)c1ccco1` (stereo not given) here?
**A.** The z-score was 5.62 (active).

**Q.** With `CCc1ccc(C(=O)CSC2=C(C#N)C(c3ccco3)C(C(C)=O)=C(C)N2)cc1` (stereo not given) as the molecule, how does the z-score read?
**A.** The z-score was -0.295.

**Q.** With `CC(C)c1nnc(SCC(=O)NCc2ccc3c(c2)OCO3)n1C` as the molecule, how does the z-score read?
**A.** Its z-score is -0.49.

**Q.** How did the z-score turn out when `C=CCn1cc([N+](=O)[O-])nc1C` was run?
**A.** The z-score was -0.339.

**Q.** How did the z-score turn out when `COc1ccc(C(=S)N2CCCCCC2)cc1` was run?
**A.** Its z-score is -0.075.

**Q.** `CCc1ccc(-c2ccc(C(=O)C(F)(F)F)[nH]2)cc1` was tested. Which z-score did it give?
**A.** Its z-score is -0.0177.

**Q.** Which z-score does the source give for `CCCCCCCCCCn1c2c(c(=N)c3c1CCC3)CCC2` here?
**A.** Its z-score is 0.554.

**Q.** `COc1cc(C2N(c3ccc(F)cc3)C(=O)C3CCCN32)cc(OC)c1OC` (stereo not given) was tested. Which z-score did it give?
**A.** Its z-score is 0.416.

**Q.** `O=C(O)c1ccc(NS(=O)(=O)c2cc(Cl)ccc2Cl)cc1` was tested. Which z-score did it give?
**A.** Its z-score is -0.151.

**Q.** `CCN1C(=O)/C(=C\c2ccc3c(c2)OCO3)C(C(=O)OC)=C1C` was tested. Which z-score did it give?
**A.** The z-score was -0.35.

**Q.** `COc1cccc(-c2nnc(NC(=O)C(C)C)o2)c1` was tested. Which z-score did it give?
**A.** The z-score was 0.295.

**Q.** For `O=C(c1cccc(C(=O)N2CCN(c3ncccn3)CC2)c1)N1CCN(c2ncccn2)CC1`, which z-score is on record?
**A.** The z-score was 0.184.

**Q.** `COc1ccc(CCNC(=O)COc2ccc(S(=O)(=O)NCC(C)C)cc2Cl)cc1OC` was tested. Which z-score did it give?
**A.** The z-score was -0.464.

**Q.** `O=C(O)C1CC=CCC1C(=O)NCc1ccc2c(c1)OCO2` (stereo not given) was tested. Which z-score did it give?
**A.** The z-score was -0.618.

**Q.** Which z-score does the source give for `O=[N+]([O-])c1cccc(/C=C/c2nc(C=Nc3ccc4ccccc4c3)c(O)o2)c1` here?
**A.** Its z-score is -0.0456.

**Q.** For `O=C(CSc1nc(C2CC2)nc2ccccc12)N1CCc2ccccc2C1`, which z-score is on record?
**A.** Its z-score is -0.769.

**Q.** For `CCOc1ccc(N2C(=O)CC(Sc3nc(C)cc(C)c3C#N)C2=O)cc1` (stereo not given), which z-score is on record?
**A.** Its z-score is 0.15.

**Q.** For `CSCCC(NC(=O)c1ccccc1)C(=O)NC1CC1` (stereo not given), which z-score is on record?
**A.** The z-score was 0.177.

**Q.** How did the z-score turn out when `COc1ccc2nc(N=Nc3ccc(N(C)C)cc3)sc2c1` was run?
**A.** Its z-score is 0.141.

**Q.** With `COc1ccc2nc(N3C(=O)CC(C(C)c4ccccc4)C3=O)sc2c1` (stereo not given) as the molecule, how does the z-score read?
**A.** Its z-score is -0.143.

**Q.** Which z-score does the source give for `Cn1ncc2c(NCc3ccccc3)ncnc21` here?
**A.** Its z-score is -0.129.

**Q.** With `COc1ccc2c(C)cc(=O)[nH]c2c1` as the molecule, how does the z-score read?
**A.** Its z-score is -0.159.

**Q.** How did the z-score turn out when `CCc1ccc(C(=O)N2CCCC2)s1` was run?
**A.** The z-score was 0.0133.

**Q.** With `CC(C)c1cc(-c2n[nH]c(=S)n2Cc2ccccc2)cs1` as the molecule, how does the z-score read?
**A.** The z-score was 1.35.

**Q.** For `Cc1ccc(C(=O)COc2ccccc2-c2ccccc2)cc1`, which z-score is on record?
**A.** Its z-score is -0.229.

**Q.** For `COc1ccc(S(=O)(=O)N2CCOCC2)cc1NC(=O)c1ccccc1-c1ccc(C(F)(F)F)cc1`, which z-score is on record?
**A.** The z-score was -0.207.

**Q.** For `O=S(=O)(Nc1ccccc1N1CCCCC1)c1ccc(Cl)s1`, which z-score is on record?
**A.** Its z-score is 3.45 (active).

**Q.** Which z-score does the source give for `O=C(OCc1ccccc1)Oc1cncc(C(=O)O)c1` here?
**A.** Its z-score is 2.64.

**Q.** With `COc1ccc(/C=C/C(=O)NC(=S)Nc2cc3oc4ccccc4c3cc2OC)cc1` as the molecule, how does the z-score read?
**A.** The z-score was 0.0202.

**Q.** `FC(F)(F)C1=CC(c2ccccc2)=NCCN1` was tested. Which z-score did it give?
**A.** The z-score was -0.25.

**Q.** `CCOC(=O)c1c(NC(=S)Nc2cccc(C)c2)sc2c1CC(C)(C)SC2` was tested. Which z-score did it give?
**A.** Its z-score is 0.0638.

**Q.** `C=C(C)CNC(=S)Nc1cccc2cnccc12` was tested. Which z-score did it give?
**A.** The z-score was 3.1 (active).

**Q.** Which z-score does the source give for `CC1CC1C(=O)NCCc1ccc(Cl)cc1` (stereo not given) here?
**A.** The z-score was 1.05.

**Q.** With `CCOC(=O)c1c(C)oc2ccc(OCC(=O)C(C)(C)C)cc12` as the molecule, how does the z-score read?
**A.** The z-score was -1.03.

**Q.** `CCc1ccc(NS(=O)(=O)c2cc(OC)ccc2OC)cc1` was tested. Which z-score did it give?
**A.** The z-score was -0.868.

**Q.** With `O=C(/C=C/c1ccccc1)N1CCC(c2ccccc2)C1` (stereo not given) as the molecule, how does the z-score read?
**A.** The z-score was -0.0939.

**Q.** `CCNC(=O)C1CCCN1S(=O)(=O)c1ccc(C)cc1` (stereo not given) was tested. Which z-score did it give?
**A.** Its z-score is -0.513.

**Q.** Which z-score does the source give for `CCc1nc2cc([N+](=O)[O-])c([N+](=O)[O-])cc2[nH]1` here?
**A.** Its z-score is -0.0776.

**Q.** How did the z-score turn out when `Cc1cccc(-n2c(-c3csc(C(C)C)c3)n[nH]c2=S)c1` was run?
**A.** The z-score was 2.87.

**Q.** For `CC(/C=N/n1c(-c2cc(C)[nH]n2)n[nH]c1=S)=C\c1ccccc1`, which z-score is on record?
**A.** Its z-score is -0.302.

**Q.** Which z-score does the source give for `Cc1ccccc1-n1c(O)c(/C=N/N2CCCCC2c2cccnc2)c(=O)[nH]c1=O` (stereo not given) here?
**A.** Its z-score is -0.187.

**Q.** How did the z-score turn out when `COc1cccc(NC(=O)CN(c2cccc(F)c2)S(C)(=O)=O)c1` was run?
**A.** The z-score was -0.058.

**Q.** For `Cc1nc(NCCc2ccc(S(N)(=O)=O)cc2)c2c(C)c(C)sc2n1`, which z-score is on record?
**A.** Its z-score is 6.05 (active).

**Q.** `Cc1cc(C)c(NC(=O)c2ccc(S(=O)(=O)N(C)C)cc2)c(C)n1` was tested. Which z-score did it give?
**A.** Its z-score is -1.73.

**Q.** How did the z-score turn out when `CC(=O)Nc1ccc(NC(=O)C(F)(F)F)cc1` was run?
**A.** The z-score was 0.364.

**Q.** With `Cc1c(-n2c(=S)[nH]c3ccccc3c2=O)c(=O)n(-c2ccccc2)n1C` as the molecule, how does the z-score read?
**A.** Its z-score is 0.153.

**Q.** With `c1coc(-c2nnc(NC3=NCCC3)o2)c1` as the molecule, how does the z-score read?
**A.** The z-score was 1.08.

**Q.** Which z-score does the source give for `Cc1ccc(N2CC3=C(C2=O)C(c2ccccc2)NC(=O)N3C)cc1` (stereo not given) here?
**A.** Its z-score is -0.193.

**Q.** `O=C(NN1CCOCC1)c1cc(-c2ccc(Br)cc2)nc2ccccc12` was tested. Which z-score did it give?
**A.** Its z-score is 2.02.

**Q.** `O=C(c1ccccc1)N1CCN(Cc2ccccc2)CC1` was tested. Which z-score did it give?
**A.** The z-score was -0.853.
